A selection: hits, their analogues and other compounds. The true share with any hit is near 17%.
DT40 TDP1 CPT = DT40-hTDP1 cell growth loss with CPT | Potency, µM (doses to about 46.2 µM), for the others: at the top dose activity change, negative = growth inhibition, most hits filed as inhibitors | chicken DT40 Tdp1-/-;hTDP1 cells + 20 nM CPT, ATP luminescence, 48 h | 12% of 420,000 active; also: % is scaled to controls: 0 for no effect and ±100 for the full control effect; nearly all actives have a fitted effect of over 55% in size
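Chicken DT40 Tdp1-/- cells stably complemented with human TDP1 were seeded at 400 cells/well in medium containing 20 nM camptothecin, exposed to pin-transferred compounds, and grown at 37 °C for at least 48 hr. Viability was read as ATP luminescence.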
HT1080 IDH1KD tx = HT-1080 IDH1 knockdown cell toxicity (counter line). 2% of 360,000 active. HT-1080 IDH1 knockdown viability, ATP luminescence, 48 h. Potency, µM (top dose mostly 46.1 µM), without a hit: at the highest dose activity, negative = toxicity, most hits filed as cytotoxic;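 also: 0% = DMSO wells and -100% = cell-free medium wells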
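After a 2 h attachment period, IDH1KD HT-1080 cells took pin-transferred compound for 48 h at 37 °C; ATP-based luminescence after 10 min room-temperature reagent incubation reported viability.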
TDP1 cell noCPT = qHTS for Inhibitors of human tyrosyl-DNA phosphodiesterase 1 (TDP1): qHTS in cells in absence of CPT; DT40 Tdp1-/- hTDP1 cells, no CPT, ATP luminescence, 48 h; Potency, µM (titrated, usually from 46.2 µM), for the others: at the highest dose activity change, negative = growth inhibition, usual class: inhibitors; 15% of 420,000 active; also: % is scaled to controls: 0 for no effect and ±100 for the full control effect; nearly all actives have a fitted effect of over 55% in size
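Stably hTDP1-transfected Tdp1-null chicken DT40 cells were treated with library compounds minus camptothecin and grown for at least 48 hr at 37 °C, after which cellular ATP was quantified by luminescence.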
HT1080NT lethal = kills 2HG-producing HT-1080-NT fibrosarcoma cells; HT-1080-NT fibrosarcoma viability, CellTiter-Glo ATP luminescence, 48 h; Potency, µM (top dose mostly 46.1 µM), for the others: at the highest dose activity, negative = less viability, most hits filed as cytotoxic; 1.6% of 360,000 active;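 also: NT is the 2HG producing partner of a matched IDH1 knockdown line; 0% = DMSO-treated cells and -100% = media-only wells without cells; nearly all actives have a fitted effect of over 55% in size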
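A 48-hour cytotoxicity screen used HT-1080-NT cells plated 2 hours before compound delivery. ATP-based CellTiter-Glo luminescence measured viability, normalized to DMSO and no-cell controls.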
HepG2 tox = kills HepG2 cells in TGF-b inhibitor counter-screen; HepG2 CAGA-GFP viability, ATP luminescence, 18 h; 0.76% of 410,000 active; Potency, µM (doses to about 46.1 µM), without a hit: at the top dose activity change, negative = cytotoxicity, usual class: cytotoxic
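CellTiter-Glo luminescence gave cytotoxicity after 18 hours at 37 degrees C. The cells were HepG2 CAGA-GFP in 1% FBS DMEM, stimulated with 500 pg/mL TGF-beta after compound addition. %Activity was normalised to no-cell wells (complete cell-killing) and DMSO (no toxicity), and curves were fitted and classified.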
TGFb SMAD3 inh = TGF-b pathway inhibition; HepG2 CAGA-GFP TGF-b/SMAD3 reporter, GFP fluorescence, 18 h; TGF-beta stimulated, 500 pg/mL final; Potency, µM (highest dose often 46.1 µM), inactives show at the top dose activity, negative = inhibition, most hits filed as inhibitors; 1.2% of 410,000 active; also: % is scaled to controls: 0 for no effect and ±100 for the full control effect; nearly all actives have a fitted effect of over 65% in size
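HEPG2 CAGA-GFP reporter cells (1000/well, DMEM with 1% FBS) received compounds, then recombinant TGF-beta at 500 pg/mL final for 18 hours at 37 degrees C. Per-cell GFP summed per well was normalised to unstimulated and stimulated DMSO controls before curve fitting.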
* = called active by the depositor; ? = inconclusive; . = not tested or not shown; [ ] = remark or other dose. Calls follow the shape of the dose curve; as a rule, active = well fitted curve in the direction sought with a large enough effect; inconclusive = small, poorly fitted or top-dose-only effect, or another doubt; inactive = no such curve, though single readings can be large; an effect the other way counts as inactive or inconclusive. Potency is read from the fitted curve at half-maximal effect.

SMILES	DT40 TDP1 CPT	HT1080 IDH1KD tx	TDP1 cell noCPT	HT1080NT lethal	HepG2 tox	TGFb SMAD3 inh
Cc1ccc(CN(Cc2ccco2)C(=O)c2ccco2)cc1	?	-1%	-14%	7%	-19%	-14%
CCOC(=O)N1CCN(C(=O)c2ccc3c(c2)sc2nc(-c4ccccc4)cn23)CC1	?	-10%	?	-11%	-17%	-42%
CC[C@]12c3[nH]c4cc(CCC(=O)N(C)C)ccc4c3CCN1C(=O)[C@@H](CC(=O)NC/C=C(\C)CCC=C(C)C)C[C@@H]2C(=O)N1CCN(C(=O)C2CC2)CC1	8.2µM*	-16%	6.5µM*	0%	-17%	?
CC(C)c1ccc([C@@H]2O[C@H](CCc3ccccc3)CC3=C2C(=O)OC(C)(C)O3)cc1	?	-19%	16µM*	-5%	.	.
COc1ccc(-n2nc(C(=O)NCC(=O)NC3CCCCC3)c3ccccc3c2=O)cc1	1%	0%	?	12%	1%	2%
NCCC[C@H](N)C(=O)O	5%	.	3%	.	.	.
O=C(NCCN1Cc2ccccc2OC(c2ccccc2F)C1)c1cncs1 (stereo not drawn)	-2%[9.04 µM]	.	?	.	.	.
O=C(CC1N=C2c3ccccc3N=C(SCC(=O)Nc3cccc(Cl)c3)N2C1=O)NCc1cccs1 (stereo not drawn)	?	.	23µM*	.	-7%	?
CCC(C)CCN1C(N(C)C)=NC[C@@H]1Cc1ccccc1 (stereo partly drawn)	12µM*	-6%	?	-1%	-12%	3%
CCCCNC(=S)N(C)/N=C/c1ccc(OCc2ccc(C(=O)OC)cc2)c(OC)c1	?	20%	15µM*	13%	-4%	-23%
COc1ccc(-n2c(=O)c(C)nc3cncnc32)cc1	11%	.	-8%	.	.	.
Cc1cccc2c1-c1sc(C(=O)Nc3ccccc3N3CCN(C)CC3)cc1CO2	18µM*	-30%	18µM*	?	16µM*	?
Cc1cc(Cl)ccc1OCC(=O)NNC(=O)c1cnccn1	10µM*	?	23µM*	?	-6%	-6%
Cc1nnc(N2C(=O)c3oc4ccccc4c(=O)c3C2c2ccc(Cl)cc2)s1 (stereo not drawn)	-22%	.	-24%	.	0%	-3%
CCN(CC)CCOC(=O)c1ccc(N/C=C(/C#N)c2nc(-c3cc4ccccc4oc3=O)cs2)cc1	1.2µM*	-4%	2.3µM*	-25%	-18%	0%
Cc1ccc2oc(C(=O)NCc3ncc(C)[nH]3)c(C)c2c1	5.2µM*	16µM*	?	18µM*	-16%	0%
N#Cc1ccc(COC(=O)CCc2c[nH]c3ccccc23)cc1	-7%	11%	20%	8%	-12%	0%
COc1ccc(N=c2ssnc2Cl)cc1	7.3µM*	-1%	9.2µM*	-8%	-4%	-1%
CCCC(=O)Nc1ccc(NC(=S)NC(=O)c2ccccc2[N+](=O)[O-])cc1	?	?	29µM*	?	-13%	-12%
O=C(CSc1nc2c([nH]c3ccccc32)c(=O)n1-c1ccccc1)N1CCCC1	-27%	.	-16%	.	-9%	-11%
CCOC(=O)c1sc2nc(CC(=O)OC)nc(NCCN3CCOCC3)c2c1C	-6%	1%	?	10%	3%	-4%
CCOc1ccc2ncc(C(=O)c3ccc(OC)cc3)c(N3CCN(CC)CC3)c2c1	?	-8%	?	-2%	-33%	15%
CC(C)c1ccc2oc(=O)cc(CN3CCN(c4ccccc4)CC3)c2c1	?	6%	?	4%	10%	?
CCCCN=Cc1c(C)[nH]n(-c2ccccc2)c1=S	-28%	-2%	?	-1%	-73%	?
Cc1nc(-c2ccc(S(=O)(=O)Oc3ccc(Cl)cc3Cl)s2)cs1	13µM*	?	18µM*	?	-17%	-19%
SMILES	DT40 TDP1 CPT	HT1080 IDH1KD tx	TDP1 cell noCPT	HT1080NT lethal	HepG2 tox	TGFb SMAD3 inh
O=C(Cc1ccc([N+](=O)[O-])cc1)N1CCN(c2ccc([N+](=O)[O-])cc2)CC1	18µM*	-13%	7.3µM*	-4%	-7%	-10%
CC(NCC(O)COc1ccc(S(=O)(=O)N2CCOCC2)cc1)c1ccccc1 (stereo not drawn)	-12%	-2%	-23%	-20%	4%	10%
CCN(CC)S(=O)(=O)c1ccc(NC(=O)NCc2noc3ccc(C)cc23)cc1	21µM*	.	23µM*	.	-32%	?
CCOC(=O)c1ccc(NC(=O)c2nc[nH]c2C(=O)NCCCCNC(=O)c2[nH]cnc2C(=O)Nc2ccc(C(=O)OCC)cc2)cc1	?	12%	4.6µM*	6%	0%	-3%
Cc1ccc(NC(=O)C2CCCN(c3nnc(C)c4c(C)n(-c5ccccc5)nc34)C2)c(Cl)c1 (stereo not drawn)	4.1µM*	.	3.3µM*	.	-30%	-5%
CCC(=O)N1CCc2cc(S(=O)(=O)NC(Cc3ccccc3)C(=O)Nc3ccc(C)cc3)ccc21 (stereo not drawn)	16µM*	.	?	.	-23%	-4%
Nc1nc(NCc2ccco2)nc(Nc2ccc(F)cc2)c1[N+](=O)[O-]	3%	-4%	-27%	-2%	23%	6%
Cc1ccc(S(=O)(=O)CC(=O)N2CC(C)OC(C)C2)cc1 (stereo not drawn)	0%	9%	3%	-1%	-9%	2%
CCCCOCCCNC(=O)C[C@@H]1C[C@@]2(C(=O)OC)CCCCC=C2N(Cc2cccc3ccccc23)C1=O	?	?	21µM*	?	.	.
CCCOC(=O)N[C@@H]1C(=O)N2C(C(=O)OCCC)=C(C)CS[C@H]12	-1%	-3%	?	?	-26%	-10%
